# In the library only some 7.1% were active in any assay of this set; here they are far more common.
# p53 reactivation = re-activators of mutant p53; H1299 p53-A138V BP100-luciferase reporter, luminescence, 24 h; Potency, µM (doses to about 92.2 µM), without a hit: at the top dose activity change, positive = activation, usual class: activators; hit rate 0.063% among 320,000; AID 504706; also: % of control where 0% means no effect; nearly all actives have a fitted effect of over 45% in size
#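 H1299 (p53-null), stable ts p53-A138V + BP100-Luc; 1000 cells/well, Opti-MEM/10% FBS; cpd 4 pt, 1:5; 24 h, 37 deg C, 5% CO2; detection reagent 10 min RT; luminescence.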
# SW480 rerep = DNA re-replication induction in SW480 cells | SW480 DNA re-replication, Hoechst DNA content imaging, 48 h | Potency, µM (series often up to 46.1 µM), inactives show at the highest dose re-replication activation, actives largely listed as activators | hit rate 1.8% among 340,000 | AID 624297; also: % of control where 0% means no effect; nearly all actives have a fitted effect of over 55% in size
#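 Hoechst fluorescence of nuclei (405 nm excitation, 500-530 nm emission) measured by plate-scanning imager after 48 hr compound exposure at 37 C; re-replication scored as increased number of nuclei with elevated intensity.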
# ELG1 DNA repair = ELG1-dependent DNA repair inhibition; HEK293T ELG1-luciferase reporter, luminescence, 16 h; DNA damage induced by 5-fluorouridine; Potency, µM (doses to about 46.1 µM), inactives show top-dose activity change, negative = inhibition, usual class: inhibitors; hit rate 2.3% among 330,000; also: % is scaled to controls: 0 for no effect and ±100 for the full control effect; nearly all actives have a fitted effect of over 55% in size
#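 Overnight (16 hr) co-exposure of 2,000 cells/well to 5-fluorouridine and compound at 37 °C preceded detection. Luciferase was quantified via ONE-Glo luminescence; loss of signal denotes inhibition.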
# MCF10A rereplic = induces DNA re-replication in MCF 10a normal breast cells. MCF 10A DNA re-replication, Hoechst nuclear intensity, 48 h. Potency, µM (titrated, usually from 46.1 µM), for the others: at the top dose activity, positive = re-replication, usual class: activators. hit rate 2.9% among 350,000. AID 624296; also: % of control where 0% means no effect; nearly all actives have a fitted effect of over 50% in size
# ELG1 genotoxic = genotoxicity induction in ELG1-luciferase HEK293T cells | HEK293T ELG1-luciferase reporter, luminescence, 16 h | Potency, µM (highest dose often 46 µM), for inactives: top-dose activity change, positive = activation, hits mostly activators | hit rate 1.3% among 330,000 | AID 504466; also: % of control where 0% means no effect; nearly all actives have a fitted effect of over 60% in size
#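 Cells (2,000/well) expressing the ELG1-luciferase fusion are dosed by pin tool and kept 16 hr at 37 °C, 5% CO2. Signal comes from ONE-Glo luciferase reagent after 30 min at room temperature.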
# AT treatment = potential ataxia-telangiectasia treatment; F2112 A-T fibroblasts, KAP-1 phosphorylation AlphaLISA; neocarzinostatin DNA damage 30 min before lysis; AID 485349; hit rate 0.19% among 320,000; Potency, µM (doses to about 57.5 µM), inactives show top-dose activation, most hits filed as activators; also: % of control where 0% means no effect; nearly all actives have a fitted effect of over 45% in size
#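 hTERT-immortalized A-T patient fibroblasts (F2112), 500 cells/well in OPTI-MEM, 1% FBS, got compounds for 60 min, then NCS for 30 min at 37C. Lysates were then assayed for phospho-KAP-1 by AlphaLISA (anti-pKAP1 donor, anti-KAP1 acceptor beads), 6 hr at 25C.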
# * marks the source's active call; other numbers are inactive results; ? = inconclusive; / = not tested or not shown; [ ] = another dose, or the depositor's remark. Calls follow the shape of the dose curve; as a rule, active = well fitted curve in the direction sought with a large enough effect; inconclusive = small, poorly fitted or top-dose-only effect, or another doubt; inactive = no such curve, though single readings can be large; an effect the other way counts as inactive or inconclusive. Potency is read from the fitted curve at half-maximal effect.
SMILES,p53 reactivation,SW480 rerep,ELG1 DNA repair,MCF10A rereplic,ELG1 genotoxic,AT treatment
COc1ccc(NC(=O)C2CC(c3ccccc3O)=NO2)cc1OC (stereo unspecified),3%,-5%,-19%,0%,-1%,-1%
C/C=C(\C)CN1CCC(n2nccc2NC(=O)CCOc2ccccc2)CC1,12%,18µM*,-3%,40%,-9%,3%
CSCCC(=O)N1CCC(n2nccc2NC(=O)CCc2ccccc2)CC1,-3%,0%,6%,3%,-7%,3%
Clc1ccc(OCc2nc(-c3ccncc3)no2)c(Br)c1,?,1%,?,-1%,?,9%
Cn1ccsc1=NC(=O)c1ccccc1F,12%,-8%,?,-1%,-9%,-1%
O=C(c1ccc(S(=O)(=O)c2cccc(Cl)c2)c([N+](=O)[O-])c1)N1CCN(c2ccccn2)CC1,-10%,5%,18µM*,?,-13%,0%
COc1cc2c(c(OC)c1OC)-c1ccc(SC)c(=O)cc1C(NC(=O)C(F)(F)F)CC2 (stereo unspecified),/,0.021µM*,/,?,/,/
COc1ccc(-n2nnnc2SCC(=O)N2CCOCC2)cc1,-2%,-9%,?,29%,14%,8%
Cc1ccc(C)c(NC(=S)NC(NC(=O)/C=C/c2ccccc2)C(Cl)(Cl)Cl)c1 (stereo unspecified),-22%,?,0%,2.9µM*,-10%,-1%
F[B-](F)(F)c1cncc2ccccc12,/,?,/,6%,/,/
COc1cccc(C2=CC(c3cccc(OC)c3OC)n3nnnc3N2)c1 (stereo unspecified),?,1%[9.22 µM],-2%,8.9µM*,?,14%
CCCc1cc(C(=O)NCc2ccccc2)no1,13%,-1%,?,3%,23µM*,-2%
CCCCCCCCCCCCN1[C@@H](CC(=O)O)c2cc(C(F)(F)F)ccc2S1(=O)=O,/,23%,/,16µM*,/,/
CCOC(=O)C1=C(N)Oc2ccc3ccccc3c2C1c1ccc(O)c(OC)c1 (stereo unspecified),-2%,1%,12%,?,-1%,1%
COc1ccc(C(CNC(=O)C(=O)NC2CCCCC2)N2CCN(C)CC2)cc1 (stereo unspecified),15%,-6%,20%,0%,26%,-3%
COc1ccccc1/C=N/Nc1cc(C)nc2ccc(C)cc12,/,3%,?,-3%,7%,10%
CCOC(=O)c1sc2nc(C)cc(C)c2c1N,-8%,?,?,18µM*,?,?
COc1ccc(-c2nn(C)c3sc(C(=O)NCCN(C)C)cc23)cc1OC,-5%,?,?,25%,11%,-3%
COCCNC(=O)c1c(N)n(CCC2=CCCCC2)c2nc3ccccc3nc12,-2%,21µM*,?,15µM*,-6%,-3%
CCOc1cc(N2CCOCC2)c(OCC)cc1NC(=O)c1cc(S(=O)(=O)N2CCOCC2)ccc1C,-9%,-8%,?,-2%,-2%,-8%
O=C(Nc1ccc(N2CCN(C(=O)c3cccs3)CC2)c(Cl)c1)c1cccnc1,-10%,-6%,6.5µM*,2%,-14%,1%
CCOC(=O)CCS(=O)(=O)c1nc(-c2ccccc2)cc(C(F)(F)F)n1,-18%,27%,?,?,-13%,1%
COc1ccc(-c2nc(C#N)c(NCc3ccco3)o2)cc1,1%,1%,?,14%,?,2%
Fc1ccc(Nc2nc3ccccc3s2)cc1,19%,26%,?,?,?,-1%
Cc1cc2c3c([nH]c2cc1S(=O)(=O)N1CCC2(CC1)OCCO2)CC(C)(C)CC3=O,19%,?,21µM*,23µM*,0%[9.26 µM],12%
SMILES,p53 reactivation,SW480 rerep,ELG1 DNA repair,MCF10A rereplic,ELG1 genotoxic,AT treatment
CC(C)n1ncc2c(C(=O)Nc3ccc(S(C)(=O)=O)cc3)cc(C3CC3)nc21,-2%,-3%,?,-9%,-1%,-9%
C=CCn1c(C)c(/C=C/c2cc[n+](C)cc2)c2ccccc21,/,15µM*,7%,?,-8%,7%
COc1cc(C(C)=O)ccc1OCC(=O)Nc1ccccc1N1CCCCC1,-5%,?,5.2µM*,?,-43%,7%
CN(C(=O)CSc1nc(N)c2c3c(sc2n1)CSC(C)(C)C3)c1ccccc1,-13%,1%,21µM*,8.2µM*,-4%,3%
CCOc1ccc(NC(=O)c2cnsn2)cc1,2%,-2%,?,?,1.5µM*,6%
COc1ccc(-c2nc(NC(=O)c3c(C)noc3C)sc2C)cc1,10%,-6%,-26%,12%,-4%,-4%
COc1ccccc1NC(=O)N1CCC(c2nc3cc(C)c(C)cc3[nH]2)CC1,?,5.8µM*,11%,3.7µM*,?,-2%
C[C@@H](CO)NC(=O)c1ccc2c3n(nc2c1)-c1ccc(Cl)cc1CO3,21%,-21%[9.22 µM],?,3%,7.3µM*,3%
COc1cc(OC)cc(-c2nc3ccccc3c(=O)n2OC(=O)c2ccc(C)c(C)c2)c1,12%,-1%,10µM*,?,-9%,-7%
Cc1ccc(N2CC(C)Cn3c2nc2c3c(=O)[nH]c(=O)n2C)cc1C (stereo unspecified),-5%,-2%,9.2µM*,0%,0%,-5%
CCn1c(SCC(=O)Nc2ccc(OC)cc2)nc2nc3c(cc2c1=O)COC(C)(C)C3,-5%,-13%,21µM*,1%,-7%,-4%
O=C(Cc1ccc(Br)cc1)N1CCCCCC1,?,-1%,?,22%,21µM*,3%
COc1ccc(-c2ccc(OC)cc2)cc1,?,-5%,?,17%,12%,4%
COc1cc(C=NO)nc(-c2ccccn2)c1,/,27%,/,8%,/,/
O=C(CNC(=O)c1ccccc1F)NCCN1C(=O)S/C(=C\c2ccccc2Cl)C1=O,-13%,-5%,-1%,4%,2%,1%
COc1cc(/C=C/c2cc(C(=O)O)c3ccccc3n2)cc(OC)c1O,3%,0%,10%,?,0%,-3%
CCOc1ccc(S(=O)(=O)N2CCCCC2)cc1NC(=O)c1c(CC)noc1C,11%,-22%,?,-1%,5%,10%
O=C(O)c1cccc(Nc2ncnc3ccccc23)c1,10%,11%,2%,3%,1%,-1%
COc1ccc(/C=C/C(=O)N2CCNC(=O)C2)c(OC)c1,-1%,8%,?,1µM*,16%,0%
